# According to PubChem BioAssay AID1875 (Broad Institute, 2009):
# Out of some 300,000 compounds screened, about 65 (0.02%) were called active. This is one part of a sample in which actives are shown more often than they occur. Unmarked numbers belong to inactive results.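 Rule for the calls: active = lowest replicate activity score at least 50, where 100 means six control SD above control mean; inconclusive = lowest score under 50 but half or more replicates reach 50; inactive = the rest.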
# Test: polyadenylation inhibitors in yeast reporter cells, primary screen, luminescence, S. cerevisiae (AID 1875);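 note: yeast exposed to compound for 9 h at 30 °C; higher score means more reporter readthrough which indicates perturbed polyadenylation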
# Conditions: S. cerevisiae SKY197-pL101 polyadenylation reporter, beta-gal luminescence; at 12 µM; stronger effect = higher value; efflux-impaired pdr1/pdr3 knockout yeast; score 100 = 6 SD above DMSO
row,Compound,activity score
1,CC(=O)Nc1ccc(NC(=O)[C@@H](NC(=O)c2cccc(C)c2)C(C)C)cc1,-9.42%
2,COC(=O)C(=Nc1ccccc1)/C(C(=O)C(=O)N(C)c1ccccc1)=C(\O)c1ccc(Cl)cc1,3.12%
3,CC(/C=C/C1(O)C(C)CC(=O)CC1(C)C)OC1OC(CO)C(O)C(O)C1O (stereo unspecified),14.6%
4,CN(CCOc1ccccc1)Cc1nc2cc(Cl)ccc2c(=O)[nH]1,6.63%
5,O=C(NC(=S)Nc1cccc2c(O)cccc12)c1cccc(Br)c1,-27%
6,CCOC(=O)N1CCN(CC(=O)n2c(C)c(C)c3ccccc32)CC1,-9.64%
7,CC(=O)N1CCN(c2ccc(NCc3ccc(C(C)C)cc3)cc2)CC1,11.3%
8,CC1CN(C(=O)COC(=O)c2cccc(NS(=O)(=O)c3ccccc3)c2)CC(C)O1 (stereo unspecified),2%
9,NC(N)=Nc1nc2ccc(Br)cc2c(=O)[nH]1,11.2%
10,Cc1ccc(NC(=O)C(=O)NCC2CCN(C(=O)c3cccc([N+](=O)[O-])c3)CC2)cc1,15.6%
11,COc1ccc(S(=O)(=O)c2c[nH]c(=S)[nH]c2=O)cc1Cl,11.8%
12,O=C(c1snnc1-c1ccccc1)N1CCOCC1,18.7%
13,CC1C(=O)NC(=O)C1c1ccccc1 (stereo unspecified),-10.6%
14,O=C(O)Cn1c(Cc2ccccc2)nc2ccccc21,-5.1%
15,CCN(CC)c1ccc(C(=O)Nn2c(C)nc3ccccc3c2=O)cc1,-0.748%
16,O=C(CN1CCOCC1)Nc1c2c(nc3c1CCC3)CCC2,1.76%
17,COCCCNC(NC(=O)c1ccc(C)cc1)C(Cl)(Cl)Cl (stereo unspecified),8.69%
18,COc1cccc(COC(=O)C2CCN(S(=O)(=O)c3ccc(Cl)cc3)CC2)c1OC,10.3%
19,CC1(C)CCSC(/C=C/c2ccccc2)=N1,6.99%

row,Compound,activity score
1,CC(C)C1Nc2c(C(=O)O)cccc2C(Nc2ccccc2C(=O)O)C1(C)C (stereo unspecified),12.3%
2,COC(=O)c1ccccc1NC(=O)CN(Cc1ccc(Cl)cc1)S(C)(=O)=O,-7.02%
3,CCc1ccc(-c2nn(-c3ccccc3)cc2CSC(=N)N)cc1,0.301%
4,CC(=O)N1C(=O)/C(=C2\SC(=S)N(NC(=O)c3ccc(O)cc3)C2=O)c2ccccc21,-6.71%
5,CC(C)=CC(=O)Nc1nnc(-c2ccc(F)cc2)s1,24%
6,Cc1ccc(CS(=O)(=O)CCC(=O)NCc2ccc(F)cc2)cc1,-0.106%
7,CCOc1ccc(S(=O)(=O)NCc2ccc3c(c2)OCO3)cc1C,12.5%
8,O=C(CCCCCn1c(=S)[nH]c2ccsc2c1=O)NC1CCCCC1,-14.5%
9,Cc1cc(C)c(OCC(=O)N(Cc2cccs2)C2CCS(=O)(=O)C2)c(C)c1 (stereo unspecified),21.1%
10,COc1ccc(Cl)cc1NC(=O)Cn1nc(-c2ccc(C)cc2)n(C)c1=S,-3.37%
11,COc1cc(NC(=O)c2cncc(-c3ccc(C#N)cc3)c2)cc(C(=O)Nc2cccc(C(F)(F)F)c2)c1,-7.7%
12,O=C(NCCCn1ccnc1)/C(=C\c1ccccc1F)NC(=O)c1ccccc1,11.1%
13,N#C/C=C\Oc1ccc(Cl)cc1N,-86.8%
14,O=C1CSc2ccc(S(=O)(=O)NCc3ccccc3)cc2N1,3.02%
15,COc1ccccc1OCC(=O)Nc1ccccc1C(=O)NC1CC1,-4.06%
16,C/C(CC(=O)Nc1ccc(N(C)C)cc1)=N\NC(=O)c1ccccc1F,-2.05%
17,Cc1ccc(CNC(=O)CCCNC(=O)c2ccc(Cl)cc2)n1C,-18.6%
18,COc1ccc(NC(=O)COc2ccc(C(=O)c3ccc(F)cc3)cc2)cc1S(N)(=O)=O,7.67%
19,COc1ccccc1N1CCN(S(=O)(=O)c2ccc3c(c2)NC(=O)CS3)CC1,9.75%

row,Compound,activity score
1,O=C(CCc1nnc(Cc2ccc3c(c2)OCO3)o1)NCCc1ccccc1Cl,6.46%
2,Cc1ccc(CNC(=O)C2CCN(S(=O)(=O)c3ccc4nc5c(c(C(=O)O)c4c3)CC(C)CC5)CC2)cc1 (stereo unspecified),-6.73%
3,CC(=O)Nc1cccc(OCC(=O)/C=C2\N(C)c3ccccc3C2(C)C)c1,-11.1%
4,CCCC[C@@H]1CN=C(N)N1CCCC,6.9%
5,Cc1ccc(NC(=O)c2sc3nc(N)c(C#N)cc3c2N)cc1,55.3% (active)
6,O=C(CSc1ccccn1)Nc1nc2c(ccc3ccccc32)s1,-14.3%
7,Cc1c(Nc2nc3ccccc3nc2NS(=O)(=O)c2cccs2)c(=O)n(-c2ccccc2)n1C,-9.51%
8,COc1ccc(NC(=O)c2cccc(Cl)c2)c[n+]1[O-],10.9%
9,CC1(C)C(C=C(Cl)Cl)C1C(=O)N(Cc1ccc(Cl)cc1)C1CCS(=O)(=O)C1 (stereo unspecified),-12.2%
10,CC(C)(C)c1ccccc1NC(=O)CN1C(=O)NC2(CCCC2)C1=O,9.67%
11,S=C(c1ccc(-c2ccccc2)o1)N1CCCCC1,-23.1%
12,Cn1ncc(N2CCN(S(=O)(=O)c3ccc(Br)cc3)CC2)c(Cl)c1=O,13.7%
13,Cc1ccc2nsnc2c1S(=O)(=O)N1CCCC1C(=O)O (stereo unspecified),12.1%
14,CCN1C(=O)N[C@@H](CCc2ccccc2)C(C(=O)OC)=C1C,-17.2%
15,COC(=O)c1c(C)[nH]c(C(=O)/C=C/c2ccc(Cl)cc2)c1C,-2.04%
16,O=C(NC1CC1)C(Cc1ccccc1)NS(=O)(=O)c1ccccc1F (stereo unspecified),2.29%
17,Cc1ccc(NS(=O)(=O)c2ccc(C(C)(C)C)cc2)cn1,-9.91%
18,CCc1c(C)nc2c(OC)cccc2c1Cl,-37.6%
